Results published in PubChem BioAssay (NCATS).
Inconclusive results are not listed. Unmarked numbers belong to inactive results. The source made the active and inactive calls. Calls come from the whole dose curve; as a rule, active = well fitted curve in the direction sought with a large enough effect; inconclusive = small, poorly fitted or top-dose-only effect, or another doubt; inactive = no such curve, though single readings can be large; an effect the other way counts as inactive or inconclusive.

Columns and labels:
[1] = tested on: HEK293; test: Cytotoxic Profiling of Annotated Libraries Using Quantitative High-Throughput Screening (AID 1296008); settings: Five cell lines viability, CellTiter-Glo ATP luminescence, 48-72 h; max response: hits give low values; note: nearly all actives have a fitted effect of over 60% in size
Outline: (§1)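 Cytotoxicity was measured as CellTiter-Glo ATP luminescence, read after 10 min at room temperature. Compound treatment of the cells lasted 48 or 72 hr at 37 degrees Celsius in a qHTS format.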

[2] = tested on: HaCat; test: as above; settings: Five cell lines viability, CellTiter-Glo ATP luminescence, 48-72 h; max response: hits give low values
Outline: as §1

[3] = tested on: KB-3-1; test: as above; settings: Five cell lines viability, CellTiter-Glo ATP luminescence, 48-72 h; max response: hits give low values
Outline: as §1

[4] = tested on: NIH3T3; test: as above; settings: Five cell lines viability, CellTiter-Glo ATP luminescence, 48-72 h; max response: hits give low values
Outline: as §1

[5] = tested on: CASKI; test: Primary qHTS to identify gynecologic anti-cancer compounds using libraries of approved drugs and bioactive compounds (AID 1345084); settings: Gynecologic cancer cell panel viability, ATPlite luminescence, 48 h; series mostly up to 57.5 µM; note: nearly all actives have a fitted effect of over 55% in size
Outline: (§2)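 Five-concentration response, 48 h; readout is ATP-driven luciferase luminescence.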

[6] = tested on: Es-2; test: as above; settings: Gynecologic cancer cell panel viability, ATPlite luminescence, 48 h; series mostly up to 57.5 µM
Outline: as §2

[7] = tested on: HeLa; test: as above; settings: Gynecologic cancer cell panel viability, ATPlite luminescence, 48 h; series mostly up to 57.5 µM
Outline: as §2

[8] = tested on: JEG-3; test: as above; settings: Gynecologic cancer cell panel viability, ATPlite luminescence, 48 h; series mostly up to 57.5 µM
Outline: as §2

[9] = tested on: Hek293T; test: as above; settings: Gynecologic cancer cell panel viability, ATPlite luminescence, 48 h, control line for the selectivity index; series mostly up to 57.5 µM
Outline: as §2

[10] = tested on: CAOV3; test: as above; settings: Gynecologic cancer cell panel viability, ATPlite luminescence, 48 h; series mostly up to 57.5 µM
Outline: as §2
% is set by controls: 0 for no effect and ±100 for the full control effect; potency is the fitted concentration of half-maximal effect.

Compound: C#CCN(Cc1cc2c(=O)[nH]c(C)nc2cc1Br)c1ccc(C(=O)NCc2cccnc2)cc1
- Potency [1]: 0.0046 µM (active)
- Potency [2]: 0.0411 µM (active)
- Potency [3]: 0.0052 µM (active)
- Potency [4]: 0.0092 µM (active)
- Potency [5]: 0.447 µM (active)

Compound: CC(C)c1c2cc(-c3ccnc(NC4CCC(NC5CCOCC5)CC4)n3)ccc2nn1C (configuration not stated)
- Potency [1]: 0.13 µM (active)
- Potency [2]: 1.64 µM (active)
- Potency [3]: 0.231 µM (active)
- Potency [4]: 1.03 µM (active)
- Potency [5]: 0.631 µM (active)
- Potency [6]: 0.316 µM (active)
- Potency [7]: 0.708 µM (active)
- Potency [8]: inactive

Compound: CCOc1cc2ncc(C#N)c(Nc3ccc(F)c(Cl)c3)c2cc1NC(=O)/C=C/CN(C)C
- Potency [1]: 1.64 µM (active)
- Potency [2]: 0.0259 µM (active)
- Potency [3]: 5.8 µM (active)
- Potency [4]: 3.66 µM (active)
- Potency [9]: 25.1 µM (active)

Compound: COc1ccc(F)cc1-c1cc(NC(=O)[C@@H]2CCCNC2)ncc1Cl
- Potency [1]: 0.259 µM (active)
- Potency [2]: 1.16 µM (active)
- Potency [3]: 0.231 µM (active)
- Potency [4]: 1.03 µM (active)
- Potency [5]: 0.891 µM (active)
- Potency [6]: 0.794 µM (active)
- Potency [7]: 0.708 µM (active)
- Potency [9]: 0.398 µM (active)
- Potency [8]: inactive

Compound: C=C1C(OC(C)=O)CCC2(C)CC3(OC)OC(=O)C(C)=C3CC12 (configuration not stated)
- max response [1]: -22.9%
- max response [2]: -0.749%
- max response [3]: 7.17%
- max response [4]: 0.22%
- Potency [6]: inactive
- Potency [7]: inactive
- Potency [9]: inactive

Compound: C[C@H]1[C@H](O)O[C@@H]2O[C@@]3(C)CC[C@H]4[C@H](C)CC[C@@H]1[C@@]24OO3
- Potency [1]: 1.84 µM (active)
- Potency [2]: 6.51 µM (active)
- Potency [3]: 16.4 µM (active)
- Potency [4]: 13 µM (active)
- Potency [7]: 12.6 µM (active)
- Potency [9]: 8.91 µM (active)

Compound: CCN1CCN(Cc2ccc(NC(=O)c3ccc(C)c(NC(=O)c4cncc(-c5cccs5)c4)c3)cc2C(F)(F)F)CC1
- Potency [1]: 1.3 µM (active)
- Potency [2]: 0.92 µM (active)
- Potency [3]: 14.6 µM (active)
- Potency [4]: 1.16 µM (active)
- Potency [10]: 10 µM (active)
- Potency [5]: 10 µM (active)
- Potency [6]: 2.82 µM (active)
- Potency [8]: 25.1 µM (active)

Compound: CN1CCN(C2CCC(n3cc(-c4ccc(Oc5ccccc5)cc4)c4c(N)ncnc43)CC2)CC1 (configuration not stated)
- Potency [1]: 18.4 µM (active)
- Potency [2]: 1.03 µM (active)
- Potency [3]: 20.6 µM (active)
- Potency [4]: 0.326 µM (active)
- Potency [10]: 28.2 µM (active)
- Potency [5]: 15.8 µM (active)
- Potency [7]: 22.4 µM (active)
- Potency [9]: inactive
- Potency [8]: inactive

Compound: CN(C)C/C=C/C(=O)Nc1cccc(C(=O)Nc2cccc(Nc3ncc(Cl)c(-c4c[nH]c5ccccc45)n3)c2)c1
- Potency [1]: 0.58 µM (active)
- Potency [2]: 4.61 µM (active)
- Potency [3]: 1.03 µM (active)
- Potency [4]: 4.11 µM (active)
- Potency [5]: 1.58 µM (active)
- Potency [6]: 8.91 µM (active)
- Potency [7]: 2 µM (active)

Compound: CCc1cnn2c(NCc3ccc[n+]([O-])c3)cc(N3CCCCC3CCO)nc12 (configuration not stated)
- Potency [1]: 0.013 µM (active)
- Potency [2]: 0.0461 µM (active)
- Potency [3]: 0.0092 µM (active)
- Potency [4]: 0.0651 µM (active)
- Potency [8]: inactive

Compound: Cc1cc(OCc2nnc(SC3CCCC3)n2-c2cccnc2)ccc1-c1ccc(S(C)(=O)=O)cc1
- Potency [1]: 0.291 µM (active)
- Potency [2]: 4.61 µM (active)
- Potency [3]: 1.46 µM (active)
- Potency [4]: 10.3 µM (active)
- Potency [10]: 31.6 µM (active)
- Potency [7]: 31.6 µM (active)

Compound: CCCNc1ccc2ncc(-c3ccc4[nH]ncc4c3)n2n1
- Potency [1]: 1.64 µM (active)
- Potency [2]: 0.411 µM (active)
- Potency [3]: 1.3 µM (active)
- Potency [4]: 3.26 µM (active)
- Potency [5]: 8.91 µM (active)
- Potency [7]: 4.47 µM (active)
- Potency [9]: 2 µM (active)

Compound: CS(=O)(=O)N1CCC(NC(=O)c2[nH]ncc2NC(=O)c2c(Cl)cccc2Cl)CC1
- Potency [1]: 1.16 µM (active)
- Potency [2]: 4.61 µM (active)
- Potency [3]: 0.82 µM (active)
- Potency [4]: 2.59 µM (active)
- Potency [5]: 7.94 µM (active)
- Potency [6]: 4.47 µM (active)
- Potency [7]: 10 µM (active)
- Potency [9]: 5.01 µM (active)
- Potency [8]: inactive

Compound: CC(C)c1nc(-c2ccc(NC(=O)Nc3cccc(C(F)(F)F)c3)c3ccccc23)c2c(N)nccn12
- Potency [1]: 6.51 µM (active)
- Potency [2]: 7.31 µM (active)
- Potency [3]: 5.8 µM (active)
- Potency [4]: 8.2 µM (active)
- Potency [10]: 22.4 µM (active)
- Potency [6]: 12.6 µM (active)
- Potency [7]: 31.6 µM (active)
- Potency [9]: 15.8 µM (active)
- Potency [8]: inactive

Compound: C=CC(=O)Nc1cc(Nc2ncc(Cl)c(-c3c[nH]c4ccccc34)n2)c(OC)cc1N(C)CCN(C)C
- Potency [1]: 2.06 µM (active)
- Potency [2]: 0.58 µM (active)
- Potency [3]: 4.11 µM (active)
- Potency [4]: 5.8 µM (active)
- Potency [10]: 17.8 µM (active)
- Potency [5]: 2.24 µM (active)
- Potency [7]: 12.6 µM (active)
- Potency [9]: 11.2 µM (active)
- Potency [8]: 12.6 µM (active)

Compound: CCC1C(=O)OC23C=C[C@@H]4C(C(=O)O)=CO[C@H](O[C@@H]12)[C@@H]43 (some centres not stated)
- max response [1]: -24.7%
- max response [2]: 2.84%
- max response [3]: -1.99%
- max response [4]: 0.895%
- Potency [10]: inactive
- Potency [5]: inactive
- Potency [6]: inactive
- Potency [7]: inactive
- Potency [9]: inactive
- Potency [8]: inactive

Compound: CCCCC1CCN(CCCC(=O)c2ccccc2C)CC1
- Potency [1]: 16.4 µM (active)
- max response [2]: -61.6%
- max response [3]: -21.4%
- max response [4]: -22.9%
- Potency [6]: inactive
- Potency [7]: inactive

Compound: NCCCNc1ccc(Nc2nccc(Nc3cc(C4CC4)[nH]n3)n2)cc1
- Potency [1]: 1.03 µM (active)
- Potency [2]: 4.61 µM (active)
- Potency [3]: 0.82 µM (active)
- Potency [4]: 5.8 µM (active)
- Potency [5]: 3.98 µM (active)
- Potency [6]: 2.24 µM (active)
- Potency [7]: 4.47 µM (active)
- Potency [9]: 1.41 µM (active)
- Potency [8]: inactive

Compound: CCn1c(=O)c(-c2ccn[nH]2)cc2c(C)nc(N)nc21
- Potency [1]: 4.61 µM (active)
- Potency [2]: 2.59 µM (active)
- Potency [3]: 7.31 µM (active)
- Potency [4]: 1.84 µM (active)
- Potency [5]: 15.8 µM (active)
- Potency [7]: 8.91 µM (active)
- Potency [9]: 8.91 µM (active)
- Potency [8]: inactive

Compound: CC(Oc1ccc2[nH]nc(/C=C/c3cnn(CCO)c3)c2c1)c1c(Cl)cncc1Cl (configuration not stated)
- Potency [1]: 2.91 µM (active)
- Potency [2]: 2.06 µM (active)
- Potency [3]: 0.291 µM (active)
- Potency [4]: 0.517 µM (active)
- Potency [6]: 20 µM (active)
- Potency [7]: 1.58 µM (active)
- Potency [9]: 10 µM (active)

Compound: CC(Nc1ncnc2nc[nH]c12)c1cc2cccc(Cl)c2c(=O)n1-c1ccccc1 (configuration not stated)
- Potency [1]: 18.4 µM (active)
- Potency [2]: 20.6 µM (active)
- max response [3]: -11.3%
- Potency [4]: 13 µM (active)
- Potency [10]: inactive
- Potency [6]: inactive
- Potency [7]: inactive
- Potency [8]: inactive
